About 2,000 (36%) of roughly 5,500 compounds were called active. About 18% were inconclusive and are not listed. No stated cut-off is given here; in the data, active means normalized growth mostly below about 0.91 (no sharp cut-off); inconclusive means no clear call, values can overlap the other calls; inactive means mostly above about 0.92. Some of the results follow.
Experiment: chemical genetic growth profiling, strain panel (AID 1159580);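 further: tested at 20 µM; growth read once vehicle control cultures reached saturation at 30 °C; 1 = growth at the plate median or of vehicle wells; lower values mean less growth of the strain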
Conditions: growth OD

Measured: normalized growth

CC(C(=O)O)c1ccc2c(c1)[nH]c1ccc(Cl)cc12 (configuration not stated)
active: S. cerevisiae deletion strains, locus YLR113W, strain HOG1, hits give low values 0.248 | S. cerevisiae deletion strains, locus YNL183C, strain NPR1, hits give low values 0.507 | S. cerevisiae deletion strains, locus YNL250W, strain rad50, hits give low values 0.885 | S. cerevisiae deletion strains, locus YNL322C, strain KRE1 (second series), hits give low values 0.895 | S. cerevisiae deletion strains, locus YOR231W, strain MKK1, hits give low values 0.212 | S. cerevisiae deletion strains, locus YPL256C, strain CLN2, hits give low values 0.238
inactive: S. cerevisiae deletion strains, locus YJR075W, strain HOC1, hits give low values 1.01 | S. cerevisiae deletion strains, locus YKL009W, strain mrt4, hits give low values 0.975 | S. cerevisiae deletion strains, locus YKL068W, hits give low values 0.964 | S. cerevisiae deletion strains, locus YKL085W, strain MDH1 (second series), hits give low values 0.95 | S. cerevisiae deletion strains, locus YKL085W, strain MDH1, hits give low values 0.95 | S. cerevisiae deletion strains, locus YKL160W, strain elf1, hits give low values 0.941 | S. cerevisiae deletion strains, locus YKL190W, strain CNB1, hits give low values 1.01 | S. cerevisiae deletion strains, locus YKR001C, strain vps1, hits give low values 0.937 | S. cerevisiae deletion strains, locus YKR026C, strain gcn3, hits give low values 0.983 | S. cerevisiae deletion strains, locus YKR091W, strain srl3, hits give low values 0.988 | S. cerevisiae deletion strains, locus YLL001W, strain dnm1, hits give low values 1 | S. cerevisiae deletion strains, locus YLL026W, hits give low values 0.978 | S. cerevisiae deletion strains, locus YLL041C, strain sdh2, hits give low values 1 | S. cerevisiae deletion strains, locus YLR027C, strain aat2, hits give low values 0.992 | S. cerevisiae deletion strains, locus YLR039C, strain RIC1, hits give low values 0.977 | S. cerevisiae deletion strains, locus YLR058C, strain SHM2, hits give low values 1 | S. cerevisiae deletion strains, locus YLR102C, strain apc9, hits give low values 0.991 | S. cerevisiae deletion strains, locus YLR221C, strain rsa3, hits give low values 0.986 | S. cerevisiae deletion strains, locus YLR258W, strain gsy2, hits give low values 0.976 | S. cerevisiae deletion strains, locus YLR262C, strain YPT6 (second series), hits give low values 0.94 | S. cerevisiae deletion strains, locus YLR262C, strain YPT6, hits give low values 0.989 | S. cerevisiae deletion strains, locus YLR268W, strain sec22, hits give low values 0.992 | S. cerevisiae deletion strains, locus YLR320W, strain mms22, hits give low values 0.937 | S. cerevisiae deletion strains, locus YLR330W, strain CHS5, hits give low values 0.998 | S. cerevisiae deletion strains, locus YLR342W, strain FKS1 (second series), hits give low values 0.987 | S. cerevisiae deletion strains, locus YLR342W, strain FKS1, hits give low values 0.966 | S. cerevisiae deletion strains, locus YLR357W, strain rsc2, hits give low values 0.923 | S. cerevisiae deletion strains, locus YLR370C, strain arc18, hits give low values 0.972 | S. cerevisiae deletion strains, locus YLR371W, strain rom2, hits give low values 0.984 | S. cerevisiae deletion strains, locus YLR384C, strain iki3, hits give low values 0.964 | S. cerevisiae deletion strains, locus YLR418C, strain cdc73, hits give low values 0.962 | S. cerevisiae deletion strains, locus YML016C, strain PPZ1, hits give low values 1.01 | S. cerevisiae deletion strains, locus YML032C, strain rad52, hits give low values 0.965 | S. cerevisiae deletion strains, locus YML120C, strain ndi1, hits give low values 0.985 | S. cerevisiae deletion strains, locus YML124C, strain tub3, hits give low values 0.981 | S. cerevisiae deletion strains, locus YMR058W, strain fet3, hits give low values 1 | S. cerevisiae deletion strains, locus YMR078C, strain ctf18, hits give low values 0.983 | S. cerevisiae deletion strains, locus YMR125W, strain sto1, hits give low values 0.969 | S. cerevisiae deletion strains, locus YMR129W, hits give low values 0.995 | S. cerevisiae deletion strains, locus YMR205C, strain PFK2, hits give low values 0.962 | S. cerevisiae deletion strains, locus YMR223W, strain ubp8, hits give low values 0.975 | S. cerevisiae deletion strains, locus YMR231W, strain pep5, hits give low values 0.957 | S. cerevisiae deletion strains, locus YMR263W, strain SAP30, hits give low values 1.02 | S. cerevisiae deletion strains, locus YMR307W, strain GAS1, hits give low values 0.996 | S. cerevisiae deletion strains, locus YNL067W, strain RPL9B, hits give low values 1.03 | S. cerevisiae deletion strains, locus YNL071W, strain lat1, hits give low values 0.982 | S. cerevisiae deletion strains, locus YNL128W, strain TEP1, hits give low values 1 | S. cerevisiae deletion strains, locus YNL153C, strain GIM3, hits give low values 1.03 | S. cerevisiae deletion strains, locus YNL209W, strain ssb2, hits give low values 0.988 | S. cerevisiae deletion strains, locus YNL233W, strain BNI4, hits give low values 1.02 | S. cerevisiae deletion strains, locus YNL248C, strain rpa49, hits give low values 0.963 | S. cerevisiae deletion strains, locus YNL271C, strain bni1, hits give low values 0.942 | S. cerevisiae deletion strains, locus YNL298W, strain CLA4, hits give low values 0.91 | S. cerevisiae deletion strains, locus YNL307C, strain MCK1, hits give low values 0.963 | S. cerevisiae deletion strains, locus YNL322C, strain KRE1, hits give low values 1.01 | S. cerevisiae deletion strains, locus YNR049C, strain mso1, hits give low values 0.988 | S. cerevisiae deletion strains, locus YNR052C, strain pop2, hits give low values 0.97 | S. cerevisiae deletion strains, locus YOL006C, strain TOP1, hits give low values 1.07 | S. cerevisiae deletion strains, locus YOL012C, strain htz1 0.756 | S. cerevisiae deletion strains, locus YOL147C, strain pex11, hits give low values 0.974 | S. cerevisiae deletion strains, locus YOR001W, strain rrp6, hits give low values 1 | S. cerevisiae deletion strains, locus YOR061W, strain CKA2, hits give low values 1 | S. cerevisiae deletion strains, locus YOR069W, strain VPS5, hits give low values 1.01 | S. cerevisiae deletion strains, locus YOR070C, strain gyp1, hits give low values 0.981 | S. cerevisiae deletion strains, locus YOR080W, strain dia2, hits give low values 1 | S. cerevisiae deletion strains, locus YOR083W, strain WHI5, hits give low values 0.898 | S. cerevisiae deletion strains, locus YOR106W, strain vam3, hits give low values 0.925 | S. cerevisiae deletion strains, locus YOR136W, strain idh2, hits give low values 0.963 | S. cerevisiae deletion strains, locus YOR144C, strain elg1, hits give low values 0.98 | S. cerevisiae deletion strains, locus YOR184W, strain ser1, hits give low values 0.986 | S. cerevisiae deletion strains, locus YOR265W, strain rbl2, hits give low values 0.993 | S. cerevisiae deletion strains, locus YOR270C, strain vph1, hits give low values 0.999 | S. cerevisiae deletion strains, locus YOR290C, strain snf2, hits give low values 0.95 | S. cerevisiae deletion strains, locus YOR316C, strain cot1, hits give low values 0.989 | S. cerevisiae deletion strains, locus YPL051W, strain arl3, hits give low values 0.953 | S. cerevisiae deletion strains, locus YPL055C, strain LGE1, hits give low values 1.04 | S. cerevisiae deletion strains, locus YPL078C, strain atp4, hits give low values 0.946 | S. cerevisiae deletion strains, locus YPL106C, strain sse1, hits give low values 0.938 | S. cerevisiae deletion strains, locus YPL240C, strain hsp82, hits give low values 1 | S. cerevisiae deletion strains, locus YPL241C, strain CIN2, hits give low values 1.01 | S. cerevisiae deletion strains, locus YPR119W, strain clb2, hits give low values 0.993 | S. cerevisiae deletion strains, locus YPR141C, strain kar3, hits give low values 0.967 | S. cerevisiae deletion strains, locus YPR163C, strain tif3, hits give low values 0.981 | S. cerevisiae deletion strains, locus YPR167C, strain met16, hits give low values 0.995 | S. cerevisiae deletion strains, strain wtn01, hits give low values 0.998 | S. cerevisiae strains, strain wild type, hits give low values 0.995
